# Measured values from the supplement of paper PMC6555819.
# System: LXRa homodimer (NR concentration 270 nM)
# Experiment: PBM binding z-score (relative to random genomic background probes); higher = stronger binding; sequences stand for … in GC…GCGATTGACAGCGTAGAATGAAGG
# How it was run: (§1)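 Ligand-free nuclear receptor dimers were applied to custom Agilent 4×180K protein-binding microarrays whose double-stranded probes carried direct-repeat seeds, single-nucleotide variants, half-site ablations and random human genomic background sequences in 34-nt variable regions. Incubation lasted 1 h. Binding z-scores were computed against the random background probes from regression-normalized fluorescence.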
row,Sequence,PBM binding z-score
1,ATTCGGAGGACAAAGGTCAGAGCTACGCCAGTGA,1.79
2,GGAACGAGGGCAAGTTGATGGCAGAGTTTGATGG,-0.0865
3,AGTCAAAGTTCACTAGGTCACGTAAGATTCAGCT,5.68
4,TCTTGTAGATCAGGAGGTTAAGAAAGCTGGCCAA,0.262
5,TAGCCTAGGTCAGATCGGTCCAGTATACGCTATA,-0.475
6,ATCTCTAGGTAACCAAGTTCAGGGAATGCCGAAC,0.817
7,TCGAGTAGGTTAGGGGCGTTCAGAATGGCGTCGA,-0.22
8,TCATATAGGTAAACAGGGGAAAGTCCGTAAGTTA,0.283
9,ACTATTAGTTGAGACGAGGGCAACCTATAGGTTG,-0.0979
10,CCTACTGGGCCATCAGGCCATTGATATCAACGTT,-0.106
11,TCTCGGAGCACACGAAGGTCAGAGCTTTCCAGAG,-0.215
12,ATCTCTAGGTAACCAAGTTCAATGAATGCCGAAC,1.7
13,TGGATGAGGTTAAAGATCAGGGAACGTGGCGTCG,0.085
14,CTCGAAAGGTCGGTTGAGGTGCGTATACGGATAA,-0.235
15,ATCGAAAGGTCGAGCTGAGTATAGAGAAAGGGAA,-0.419
16,ACAGACATGTGAGTGAAGGTAACTCAGCTGGACG,-0.659
17,CAAACTAGGTCACGGAAGGTCAAAGTCGAATGAC,6.7
18,TAGCATAGGTCATTGGGCCAGTATAGTACGCATC,1.27
19,AGTCAAAGTTCATCTAGGTAACGTATGATATGCT,5.49
20,AGAATGAGGTTAAGATGAGGGAAACAGAATACAT,0.0375

row,Sequence,PBM binding z-score
1,CCTCCAAGGTCAATGCTAGGTCAGTGAAAGCATT,2.29
2,TCGAGTAGGTTAGGGGCAGTCAGAATGGCGTCGA,-0.0968
3,ATCGAAAGGTCGACGAGGTGTGTATACACCGTTT,0.0715
4,CCTACTGGGCCATTCAGAGGTCTTTGATCATATG,-0.37
5,ATCGAAACGTCGAGGTGAGTATAGAGAAAGGGAA,-0.626
6,CCCAGCAGGCCAGGGTCACTCAAGCATTTCGCTT,-0.513
7,CTTCCAAGGTCAATGCTAGGTCAGTGAAAGCATT,3.58
8,GGTACGAGGGCATTCGAGTTGATAGCATGGCGAT,-0.269
9,TGTCAAAGTTCAAAGGTAACGTACGTATCCACAC,4.32
10,GGAACGAGAGCAAAGTTGATAGCATCTGTCGACG,-0.809
11,GCTATTAGTTGAAAGGGCAACCAAATGATTCTCG,0.214
12,ATATGTAGGTTACAACCGGGTCATTCAGGCTATG,1.33
13,TCTTGTAGATCAACAGGGGGTTAAGAAAGATCGA,0.266
14,CCTACTGGGCCAAAAAGCTCATTGATGCCGATAA,-0.717
15,AGTCAAAGTTCAGGACGAGTTAACGTAAAGCACG,1.02
16,TGAATGAGGTTAAAGATTAGGGAACGTGGCGTCG,-0.0169
17,CAAACTAGGTCCCGAAAGGTCAAAGTCGAATGAC,5.76
18,CCAAGTTGGTCAGGAGGTCACACACCGGATATGA,1.69
19,AGTCAAAGTTCAGGACGATGTAACGTAAAGCACG,0.938
20,GCAACGAGGGCAAAGTTGATAGCATCTGTCGACG,-0.469

# System: LXRb:RXRa (NR concentration 270 nM, RXRa partner concentration 90 nM)
# Experiment: as above
# How it was run: as §1
row,Sequence,PBM binding z-score
1,ATTCGGAGGACAAAGGTCAGAGCTACGCCAGTGA,3.52
2,GGAACGAGGGCAAGTTGATGGCAGAGTTTGATGG,-0.0137
3,AGTCAAAGTTCACTAGGTCACGTAAGATTCAGCT,4.32
4,TCTTGTAGATCAGGAGGTTAAGAAAGCTGGCCAA,0.752
5,TAGCCTAGGTCAGATCGGTCCAGTATACGCTATA,0.809
6,ATCTCTAGGTAACCAAGTTCAGGGAATGCCGAAC,0.638
7,TCGAGTAGGTTAGGGGCGTTCAGAATGGCGTCGA,0.565
8,TCATATAGGTAAACAGGGGAAAGTCCGTAAGTTA,0.925
9,ACTATTAGTTGAGACGAGGGCAACCTATAGGTTG,0.142
10,CCTACTGGGCCATCAGGCCATTGATATCAACGTT,-0.246
11,TCTCGGAGCACACGAAGGTCAGAGCTTTCCAGAG,0.706
12,ATCTCTAGGTAACCAAGTTCAATGAATGCCGAAC,1.34
13,TGGATGAGGTTAAAGATCAGGGAACGTGGCGTCG,2.45
14,CTCGAAAGGTCGGTTGAGGTGCGTATACGGATAA,1.24
15,ATCGAAAGGTCGAGCTGAGTATAGAGAAAGGGAA,2.54
16,ACAGACATGTGAGTGAAGGTAACTCAGCTGGACG,-0.669
17,CAAACTAGGTCACGGAAGGTCAAAGTCGAATGAC,6.73
18,TAGCATAGGTCATTGGGCCAGTATAGTACGCATC,4.02
19,AGTCAAAGTTCATCTAGGTAACGTATGATATGCT,3.77
20,AGAATGAGGTTAAGATGAGGGAAACAGAATACAT,1.84

row,Sequence,PBM binding z-score
1,CCTCCAAGGTCAATGCTAGGTCAGTGAAAGCATT,4.51
2,TCGAGTAGGTTAGGGGCAGTCAGAATGGCGTCGA,0.86
3,ATCGAAAGGTCGACGAGGTGTGTATACACCGTTT,2.62
4,CCTACTGGGCCATTCAGAGGTCTTTGATCATATG,-0.49
5,ATCGAAACGTCGAGGTGAGTATAGAGAAAGGGAA,-0.525
6,CCCAGCAGGCCAGGGTCACTCAAGCATTTCGCTT,1.61
7,CTTCCAAGGTCAATGCTAGGTCAGTGAAAGCATT,4.25
8,GGTACGAGGGCATTCGAGTTGATAGCATGGCGAT,0.123
9,TGTCAAAGTTCAAAGGTAACGTACGTATCCACAC,4.74
10,GGAACGAGAGCAAAGTTGATAGCATCTGTCGACG,-0.767
11,GCTATTAGTTGAAAGGGCAACCAAATGATTCTCG,0.946
12,ATATGTAGGTTACAACCGGGTCATTCAGGCTATG,2.93
13,TCTTGTAGATCAACAGGGGGTTAAGAAAGATCGA,3.75
14,CCTACTGGGCCAAAAAGCTCATTGATGCCGATAA,-0.724
15,AGTCAAAGTTCAGGACGAGTTAACGTAAAGCACG,1.9
16,TGAATGAGGTTAAAGATTAGGGAACGTGGCGTCG,1.38
17,CAAACTAGGTCCCGAAAGGTCAAAGTCGAATGAC,5.44
18,CCAAGTTGGTCAGGAGGTCACACACCGGATATGA,3.38
19,AGTCAAAGTTCAGGACGATGTAACGTAAAGCACG,1.8
20,GCAACGAGGGCAAAGTTGATAGCATCTGTCGACG,0.805
